Test in all cases: PBM; 200 nM protein, PBS
Common to all, as to settings: dsDNA, one strand shown

In experiment [1] the target is CRX (Homo sapiens, UniProt O43186 26-111).
The target in experiment [2] is CRX (Homo sapiens, UniProt O43186 26-111, E42D).
The target of experiment [3] is ALX3 (Homo sapiens, UniProt O95076 139-225, N203Q).
Experiment [4] deals with ALX3 (Homo sapiens, UniProt O95076 139-225).
Experiment [5] concerns the target ALX3 (Homo sapiens, UniProt O95076 139-225, L168Q).
Experiment [6] has as its target ALX3 (Homo sapiens, UniProt O95076 139-225, L168V).
The target of experiment [7] is CRX (Homo sapiens, UniProt O43186 26-111, R41L).
In experiment [8] the target is ALX3 (Homo sapiens, UniProt O95076 139-225, N203S).
Experiment [9] deals with ALX1 (Homo sapiens, UniProt Q15699 118-204, L144V).
For experiment [10], the target named is ALX1 (Homo sapiens, UniProt Q15699 118-204, L144R).
For experiment [11], the target named is ALX1 (Homo sapiens, UniProt Q15699 118-204).
Another experiment addresses PITX2 (Homo sapiens, UniProt Q99697 72-157).
The target of experiment [12] is MSX2 (Homo sapiens, UniProt P35548 130-214).
Experiment [13] addresses MSX2 (Homo sapiens, UniProt P35548 130-214, F161Y).

Chain of CRX (Homo sapiens, UniProt O43186 26-111, R41L) (O43186 26-111 R41L): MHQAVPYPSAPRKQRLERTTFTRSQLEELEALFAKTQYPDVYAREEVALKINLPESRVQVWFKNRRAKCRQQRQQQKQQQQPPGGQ
Chain of ALX1 (Homo sapiens, UniProt Q15699 118-204, L144V) (Q15699 118-204 L144V): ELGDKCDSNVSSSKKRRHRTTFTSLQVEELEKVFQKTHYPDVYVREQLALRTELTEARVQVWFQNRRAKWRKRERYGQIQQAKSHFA
Chain of ALX1 (Homo sapiens, UniProt Q15699 118-204) (Q15699 118-204): as the sequence (Q15699 118-204 L144V) above, with V27L counted along it
Chain of CRX (Homo sapiens, UniProt O43186 26-111) (O43186 26-111): as the sequence (O43186 26-111 R41L) above, with L16R counted along it
Chain of CRX (Homo sapiens, UniProt O43186 26-111, E42D) (O43186 26-111 E42D): as the sequence (O43186 26-111 R41L) above, with L16R, E17D counted along it
Chain of ALX1 (Homo sapiens, UniProt Q15699 118-204, L144R) (Q15699 118-204 L144R): as the sequence (Q15699 118-204 L144V) above, with V27R counted along it
Chain of ALX3 (Homo sapiens, UniProt O95076 139-225, L168V) (O95076 139-225 L168V): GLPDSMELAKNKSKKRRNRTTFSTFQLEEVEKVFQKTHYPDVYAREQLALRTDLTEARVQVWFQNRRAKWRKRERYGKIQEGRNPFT
Chain of MSX2 (Homo sapiens, UniProt P35548 130-214, F161Y) (P35548 130-214 F161Y): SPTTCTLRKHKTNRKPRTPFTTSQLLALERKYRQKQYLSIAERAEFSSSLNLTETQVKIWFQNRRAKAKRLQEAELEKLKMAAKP
Chain of ALX3 (Homo sapiens, UniProt O95076 139-225) (O95076 139-225): as the sequence (O95076 139-225 L168V) above, with V30L counted along it
Chain of ALX3 (Homo sapiens, UniProt O95076 139-225, L168Q) (O95076 139-225 L168Q): as the sequence (O95076 139-225 L168V) above, with V30Q counted along it
Chain of ALX3 (Homo sapiens, UniProt O95076 139-225, N203Q) (O95076 139-225 N203Q): as the sequence (O95076 139-225 L168V) above, with V30L, N65Q counted along it
Chain of ALX3 (Homo sapiens, UniProt O95076 139-225, N203S) (O95076 139-225 N203S): as the sequence (O95076 139-225 L168V) above, with V30L, N65S counted along it
Chain of MSX2 (Homo sapiens, UniProt P35548 130-214) (P35548 130-214): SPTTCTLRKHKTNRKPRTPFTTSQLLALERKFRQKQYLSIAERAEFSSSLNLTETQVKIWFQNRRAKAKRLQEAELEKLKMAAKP

For CGACTCGC, the binding signal with CRX [1] is 8.13 upbm affinity estimate (log intensity, higher = more binding, comparable within an allelic series); in the experiment with CRX [2], 8.24 upbm affinity estimate (log intensity, higher = more binding, comparable within an allelic series); with ALX3 [3], 7.77 upbm affinity estimate (log intensity, higher = more binding, comparable within an allelic series); with ALX3 [4], 7.61 upbm affinity estimate (log intensity, higher = more binding, comparable within an allelic series); in the experiment with ALX3 [5], 7.85 upbm affinity estimate (log intensity, higher = more binding, comparable within an allelic series); with ALX3 [6], 7.71 upbm affinity estimate (log intensity, higher = more binding, comparable within an allelic series). The binding signal with CRX [7] is 8.21 upbm affinity estimate (log intensity, higher = more binding, comparable within an allelic series); in the experiment with ALX3 [8], 7.81 upbm affinity estimate (log intensity, higher = more binding, comparable within an allelic series).

Turning to AGTTTATC, the binding signal with CRX [1] was 10.5 upbm affinity estimate (log intensity, higher = more binding, comparable within an allelic series); in the experiment with CRX [2], 10.3 upbm affinity estimate (log intensity, higher = more binding, comparable within an allelic series); with ALX1 [9], 7.91 upbm affinity estimate (log intensity, higher = more binding, comparable within an allelic series); with ALX1 [10], 8.01 upbm affinity estimate (log intensity, higher = more binding, comparable within an allelic series); with CRX [7], 10.2 upbm affinity estimate (log intensity, higher = more binding, comparable within an allelic series); with ALX1 [11], 8.04 upbm affinity estimate (log intensity, higher = more binding, comparable within an allelic series).

In the case of CCTCTGAC, the binding signal with CRX [1] was 7.95 upbm affinity estimate (log intensity, higher = more binding, comparable within an allelic series); in the experiment with CRX [2], 8.28 upbm affinity estimate (log intensity, higher = more binding, comparable within an allelic series); with PITX2, 7.92 upbm affinity estimate (log intensity, higher = more binding, comparable within an allelic series); with CRX [7], 8.19 upbm affinity estimate (log intensity, higher = more binding, comparable within an allelic series).

As for CCGGATTA, the binding signal is 13.5 upbm affinity estimate (log intensity, higher = more binding, comparable within an allelic series) with CRX [1]; 13.6 upbm affinity estimate (log intensity, higher = more binding, comparable within an allelic series) with CRX [2]; 13.1 upbm affinity estimate (log intensity, higher = more binding, comparable within an allelic series) in the experiment with PITX2; 13.5 upbm affinity estimate (log intensity, higher = more binding, comparable within an allelic series) with CRX [7].

With AATAATCC, the binding signal in the experiment with CRX [1] was 13.4 upbm affinity estimate (log intensity, higher = more binding, comparable within an allelic series); with CRX [2] it was 13.4 upbm affinity estimate (log intensity, higher = more binding, comparable within an allelic series); with PITX2 it was 13 upbm affinity estimate (log intensity, higher = more binding, comparable within an allelic series); with MSX2 [12], 11.5 upbm affinity estimate (log intensity, higher = more binding, comparable within an allelic series); with MSX2 [13] it was 11.3 upbm affinity estimate (log intensity, higher = more binding, comparable within an allelic series); with CRX [7], 13.4 upbm affinity estimate (log intensity, higher = more binding, comparable within an allelic series).

Take CCTAATCC: the binding signal with CRX [1] is 13.5 upbm affinity estimate (log intensity, higher = more binding, comparable within an allelic series); with CRX [2] it was 13.6 upbm affinity estimate (log intensity, higher = more binding, comparable within an allelic series); with PITX2, 13.3 upbm affinity estimate (log intensity, higher = more binding, comparable within an allelic series); with CRX [7], 13.2 upbm affinity estimate (log intensity, higher = more binding, comparable within an allelic series).

On to AAGATTAA, for which the binding signal with CRX [1] is 12.9 upbm affinity estimate (log intensity, higher = more binding, comparable within an allelic series); in the experiment with CRX [2], 12.9 upbm affinity estimate (log intensity, higher = more binding, comparable within an allelic series); in the experiment with PITX2, 12.5 upbm affinity estimate (log intensity, higher = more binding, comparable within an allelic series); with CRX [7] it was 12.6 upbm affinity estimate (log intensity, higher = more binding, comparable within an allelic series).

As for AGGATTAT, the binding signal is 13.4 upbm affinity estimate (log intensity, higher = more binding, comparable within an allelic series) with CRX [1]; 13.5 upbm affinity estimate (log intensity, higher = more binding, comparable within an allelic series) with CRX [2]; 13.2 upbm affinity estimate (log intensity, higher = more binding, comparable within an allelic series) with PITX2; 13.5 upbm affinity estimate (log intensity, higher = more binding, comparable within an allelic series) with CRX [7].

CGGACACG: the binding signal was 8.06 upbm affinity estimate (log intensity, higher = more binding, comparable within an allelic series) with CRX [1]; 8.04 upbm affinity estimate (log intensity, higher = more binding, comparable within an allelic series) with CRX [2]; 6.53 upbm affinity estimate (log intensity, higher = more binding, comparable within an allelic series) in the experiment with ALX1 [9]; 6.6 upbm affinity estimate (log intensity, higher = more binding, comparable within an allelic series) with ALX1 [10]; 8.13 upbm affinity estimate (log intensity, higher = more binding, comparable within an allelic series) with CRX [7]; 6.41 upbm affinity estimate (log intensity, higher = more binding, comparable within an allelic series) in the experiment with ALX1 [11].

Consider ATAATCCG, for which the binding signal was 13.7 upbm affinity estimate (log intensity, higher = more binding, comparable within an allelic series) in the experiment with CRX [1]; 13.8 upbm affinity estimate (log intensity, higher = more binding, comparable within an allelic series) with CRX [2]; 13.3 upbm affinity estimate (log intensity, higher = more binding, comparable within an allelic series) in the experiment with PITX2; 13.9 upbm affinity estimate (log intensity, higher = more binding, comparable within an allelic series) in the experiment with CRX [7].

Consider AGGGATTA, for which the binding signal in the experiment with CRX [1] was 13.6 upbm affinity estimate (log intensity, higher = more binding, comparable within an allelic series); with CRX [2], 13.7 upbm affinity estimate (log intensity, higher = more binding, comparable within an allelic series); with PITX2, 13.5 upbm affinity estimate (log intensity, higher = more binding, comparable within an allelic series); with CRX [7], 13.7 upbm affinity estimate (log intensity, higher = more binding, comparable within an allelic series).

For ACTAATCC, the binding signal with CRX [1] is 13.6 upbm affinity estimate (log intensity, higher = more binding, comparable within an allelic series); in the experiment with CRX [2], 13.7 upbm affinity estimate (log intensity, higher = more binding, comparable within an allelic series); in the experiment with PITX2, 13.4 upbm affinity estimate (log intensity, higher = more binding, comparable within an allelic series); in the experiment with CRX [7] it was 13.4 upbm affinity estimate (log intensity, higher = more binding, comparable within an allelic series).

For the sequence CGGCTTAA, the binding signal with CRX [1] is 12.9 upbm affinity estimate (log intensity, higher = more binding, comparable within an allelic series); in the experiment with CRX [2] it was 12.8 upbm affinity estimate (log intensity, higher = more binding, comparable within an allelic series); in the experiment with PITX2 it was 12.5 upbm affinity estimate (log intensity, higher = more binding, comparable within an allelic series).

For GATAATCC, the binding signal with CRX [1] was 13.6 upbm affinity estimate (log intensity, higher = more binding, comparable within an allelic series); in the experiment with CRX [2], 13.8 upbm affinity estimate (log intensity, higher = more binding, comparable within an allelic series); with PITX2 it was 13.4 upbm affinity estimate (log intensity, higher = more binding, comparable within an allelic series); with CRX [7], 13.9 upbm affinity estimate (log intensity, higher = more binding, comparable within an allelic series).

Regarding GCAAGGAC, the binding signal was 8.57 upbm affinity estimate (log intensity, higher = more binding, comparable within an allelic series) with CRX [1]; 8.32 upbm affinity estimate (log intensity, higher = more binding, comparable within an allelic series) with CRX [2]; 6.53 upbm affinity estimate (log intensity, higher = more binding, comparable within an allelic series) in the experiment with ALX1 [9]; 6.6 upbm affinity estimate (log intensity, higher = more binding, comparable within an allelic series) in the experiment with ALX1 [10]; 8.3 upbm affinity estimate (log intensity, higher = more binding, comparable within an allelic series) with CRX [7]; 6.36 upbm affinity estimate (log intensity, higher = more binding, comparable within an allelic series) with ALX1 [11].

These data come from publication PMC11006913.
